# Results: PubChem BioAssay (NCATS)
# Where “and” joins values, the source holds several entries; their conditions need not be identical. Equal entries are not always repeated. Inconclusive results are not listed. A call without a number means that no potency is given here. The source holds several records for some structures; these can differ, active in one and inactive in another. Calls of active or inactive are those of the source. Calls follow the shape of the full dose curve.
# Assay: Cytotoxicity counterscreen for inhibitors of SARS-CoV-2 cell entry (AID 1645845); also: nearly all actives have a fitted effect of over 50% in size
# Conditions: cell viability (SARS-CoV-2 entry assay cells); series mostly up to 57.1 µM
# Source text: Assay Provider: Wei Zheng, Ph.D.
# National Center for Advancing Translational Sciences, National Institute of Health, Rockville, MD.
# SARS-CoV-2 spike protein, within the viral envelope, mediates viral attachment and infection of host cells. The SARS-CoV-2 spike protein specifically binds to the host receptor ACE2 (Angiotensin-converting enzyme 2). This interaction promotes endocytosis of the viral particle, additional events lead to viral-host cell membrane fusion and release of the viral contents, allowing viral replication.
# While SARS-CoV-2 requires BSL-3 facilities for live virus work, pseudo-typed partices (PP) that incorporate SARS-CoV-2 spike proteins without replication elements could facilitate studies on viral entry mechanisms in a BSL-2 setting. This PP cell entry assay could also enable screening of small molecule compound libraries in BSL-2 setting to identify inhibitors of SARS-CoV-2 cell entry. To eliminate false positive compounds, ATP content cytotoxicity assay was screened in the same cell line.
# SEQUENCE No. (e.g., 1, 2, 3, etc.); […] (e.g., Cells, Incubation, Reagent, etc.); VALUE and DESCRIPTION.
# 1. Cells. Seed 1500 HEK293-ACE2 cells (Expi293F with stable expression of human ACE2) in 2 uL/well media (DMEM, 10% FBS, 1x L-glutamine, 1x Pen/Strep, 1 ug/ml puromycin) in white 1536-well assay plates (Greiner #782073).
# 2. Incubation. Incubate at 37 C with 5% CO2 overnight (~16 h).
# 3. Compounds. Dispense 23 nL/well compounds in DMSO via pin transfer.
# 4. Incubation. Incubate for 1 h at 37C 5% CO2.
# 5. Reagent. Dispense 2 uL/well of media (DMEM, 10% FBS, 1x L-glutamine, 1x Pen/Strep, 1 ug/ml puromycin).
# 6. Incubation. Incubate at for 48h at 37C 5% CO2
# 7. Reagent. Dispense 4 uL/well of ATPLite 1step luminescence assay reagent (PerkinElmer #6016739).
# 8. Incubation. Incubate for 15 min at room temperature.
# 9. Detection. Read luminescence signal (Viewlux plate reader, PerkinElmer). Data was normalized with wells containing cells as 100%, and wells without cells (media only control) as 0%.
# Potency is read from the fitted curve at half-maximal effect.
Structure (SMILES),Potency,outcome,"activity change, negative = cytotoxicity"
C/C=C1\[C@H]2C=C(C)C[C@]1(N)c1ccc(=O)[nH]c1C2,inactive,,
C[N+](C)(CCOc1ccccc1)Cc1cccs1,inactive,,
C=C1[C@H](CO)[C@@H](O)C[C@@H]1n1cnc2c(=O)[nH]c(N)nc21,inactive,,
CCN(Cc1ccncc1)C(=O)C(CO)c1ccccc1 (stereo not given),inactive,,
COc1cc(C(=O)NS(=O)(=O)c2ccccc2C)ccc1Cc1cn(C)c2ccc(NC(=O)OC3CCCC3)cc12,inactive,,
O=P(O)(O)C(Sc1ccc(Cl)cc1)P(=O)(O)O,,inactive [at 0.702 µM],
CCOP(=S)(OCC)Oc1ccc2c(C)c(Cl)c(=O)oc2c1,inactive,,
O=C(OOC(=O)c1ccccc1)c1ccccc1,inactive,,
Cc1cc(NS(=O)(=O)c2ccc(N)cc2)no1,inactive,,
CC(=O)OCC(=O)[C@@]1(O)CC[C@H]2[C@@H]3CCC4=CC(=O)CC[C@]4(C)[C@H]3C(=O)C[C@@]21C,inactive,,
COC(=O)C1=C(C)NC(C)=C(C(=O)OCC(C)=O)C1c1ccccc1[N+](=O)[O-] (stereo not given),inactive,,
CCN(CC)C(=O)/C(C#N)=C/c1cc(O)c(O)c([N+](=O)[O-])c1,inactive,,
CCN(CC)CC#CCOC(=O)C(O)(c1ccccc1)C1CCCCC1 (stereo not given),inactive,,
CN1CCN2c3ncccc3Cc3ccccc3C2C1 (stereo not given),inactive,,
CC(C)=CCC/C(C)=C/CO,inactive,,
O=C(O)Cc1cccc(-c2cc(CCCCCCc3ccc(O[C@H]4O[C@H](CO)[C@@H](O)[C@H](O)[C@@H]4O)c(-c4cccc(CC(=O)O)c4)c3)ccc2O[C@H]2O[C@H](CO)[C@@H](O)[C@H](O)[C@@H]2O)c1,,,4.02% [at 0.702 µM] (inactive)
COc1ccccc1OCC(O)CO (stereo not given),inactive,,
CC(=O)Nc1ccc(S(=O)(=O)Nc2cc(C)on2)cc1,inactive,,
CC(C)NC(C)C,inactive,,
CC(=O)Nc1c(I)cc(I)c(C(=O)O)c1I,inactive,,

Structure (SMILES),Potency,outcome,"activity change, negative = cytotoxicity"
Cc1cccn2c(=O)c(-c3nnn[nH]3)cnc12,inactive,,
CC1(C)O[C@@H]2C[C@H]3[C@@H]4C[C@H](F)C5=CC(=O)C=C[C@]5(C)[C@@]4(F)[C@@H](O)C[C@]3(C)[C@]2(C(=O)CO)O1,inactive,,
CC(=O)OC(C)C[N+](C)(C)C (stereo not given),inactive,,
CCCc1c2oc(C(=O)O)cc(=O)c2cc2c(=O)cc(C(=O)O)n(CC)c12,inactive,,
CC(=O)NCCCS(=O)(=O)O,inactive,,
O=C(O)[C@H](O)c1ccccc1,inactive,,
CC1CCN(CCCC(=O)c2ccc(F)cc2)CC1,inactive,,
NC(CO)(CO)CO,inactive,,
C[C@]12CC[C@@H]3c4ccc(OC(=O)N(CCCl)CCCl)cc4CC[C@H]3[C@@H]1CC[C@@H]2OP(=O)(O)O,inactive,,
COc1cc2c(Nc3ccc(Br)cc3F)ncnc2cc1OCC1CCN(C)CC1,inactive and 31.6 µM (active),,
CCc1cc(C(N)=S)ccn1,inactive,,
Nc1ccn(C[C@@H](CO)OCP(=O)(O)O)c(=O)n1,,,2.99% [at 0.702 µM] (inactive) and 4.32% [at 11.3 µM] (inactive)
O=S(=O)(O)c1ccc2nc(-c3ccccc3)[nH]c2c1,inactive,,
CC(=O)OCC(=O)[C@@]1(O)CC[C@H]2[C@@H]3CCC4=CC(=O)C=C[C@]4(C)[C@@]3(F)[C@@H](O)C[C@@]21C,inactive,,
c1ccc2sc(SSc3nc4ccccc4s3)nc2c1,inactive,,
O=C(Oc1ccccc1C(=O)O)c1ccccc1O,inactive,,
CCCCC(O)/C=C(C)/C=C/C=C/C(=O)N1CCCC1=O (stereo not given),inactive,,
COC(=O)CCCCC(CCSS/C(CCO)=C(\C)N(C=O)Cc1cnc(C)nc1N)SC(C)=O (stereo not given),inactive,,
CS(=O)(=O)c1ccc([C@@H](O)[C@@H](CF)NC(=O)C(Cl)Cl)cc1,inactive,,
COc1ccc(C(=O)NCc2ccc(OCCN(C)C)cc2)cc1OC,inactive,,
